According to ChEMBL document CHEMBL1157539, “Thousands of chemical starting points for antimalarial lead identification” (Nature, 2010):

test system: Plasmodium falciparum; experiment: GSK_TCMDC: Inhibition of Plasmodium falciparum 3D7 in whole red blood cells, using parasite LDH activity as an index of growth. Test compounds present at 2uM; assay type: functional

| SMILES | Inhibition [%] |
| --- | --- |
| O=C(Nc1cccc(CN2CCCN(Cc3ccccc3)CC2)c1)c1ccc(Cl)c(Cl)c1.O=C(O)C(F)(F)F | 95 |
| CC1CCN(C(=O)C(Cc2c[nH]c3ccccc23)NS(=O)(=O)c2ccc(Cl)cc2)CC1 (stereo not given) | 100 |
| CCCCCCCN1CCC(CCNc2ccnc3ccc(OC)cc23)CC1 | 84 |
| O=C(O)C(F)(F)F.O=c1[nH]ccc2nc(N[C@@H]3CCCNC3)nc(Nc3ccc(S(=O)(=O)N4CCOCC4)cc3)c12 | 96 |
| O=C(CSc1nc2ccc([N+](=O)[O-])cc2s1)Nc1ccccc1-c1ccccc1 | 80 |
| Nc1c(Cl)cc(C(O)CNCCCCCCOCCc2ccc(O)cc2)cc1Cl.O=C(O)/C=C/C(=O)O (stereo not given) | 97 |
| CC1(CCCCN2CCC(c3c[nH]c4cnccc34)CC2)C(=O)Nc2cccc(Cl)c21 (stereo not given) | 100 |
| Cc1cccc(C)c1CNc1cccc(-c2nc(C)c(C)[nH]2)c1.Cl | 99 |
| CCCCOC(=O)[C@H](CCC)NC(=O)c1ccc(NS(=O)(=O)c2ccc3nc(N)[nH]c(=O)c3c2)cc1 | 99 |
| COc1ccc(CCn2c(=N)c(C(=O)NCc3cccnc3)cc3c(=O)n4ccccc4nc32)cc1 | 98 |
| CCOC(=O)N(C)/N=C/[C@H](CCc1ccccc1)NC(=O)[C@H](CC(C)C)NC(=O)c1cc2cccc(OC)c2o1 | 86 |
| COc1ccc(N(C)Cc2cnc3nc(N)nc(N)c3n2)cc1 | 98 |
| CNCCNCc1cccc(-c2ccc(-c3nc4ccccc4[nH]3)cc2)c1.O=C(O)C(F)(F)F | 99 |
| COc1cc(COc2c(C)nc(N)nc2N)cc(OC)c1OC.Cl | 100 |
| Cc1ccc(C)c2sc(N(CCCn3ccnc3)C(=O)C=Cc3cccs3)nc12.Cl | 100 |
| COc1c(C2CCN(CCN3CCC(NC(=O)c4ccc(-c5ccc(C(F)(F)F)cc5)cc4)CC3)CC2)ccc2c1CCCC2 | 82 |
| CCOC(=O)C(C)(C)Oc1ccc(CN(Cc2ccc(CC(C)C)cc2)C(=O)Nc2ccc(F)cc2F)c(OC)c1 | 97 |
| CCc1cc2c(Sc3nnc(N)s3)ncnc2s1 | 99 |
| O=C(/C=C/c1ccc(Cl)c(Cl)c1)NCCCCCN1CCC(CCNC(=O)c2snnc2-c2ccccc2)CC1 | 89 |
| CN1CCC(C(=O)Nc2ccc(-c3cccc(-c4nc5cc(C(F)(F)F)ccc5[nH]4)c3)cc2)CC1 | 100 |

| SMILES | Inhibition [%] |
| --- | --- |
| Cc1ccc2c(c1)C1(CC(=O)N(CCc3scnc3C)C1=O)C(=O)N2Cc1ccccc1 (stereo not given) | 83 |
| O=C(O)C(F)(F)F.O=[N+]([O-])c1cccc(CNCC2CCN(Cc3ccc(C(F)(F)F)cc3)CC2)c1 | 100 |
| CN1CCC[C@H]1COc1ccc(CN2CC[C@H](NC(=O)c3ccc(Cl)c(Cl)c3)C2)cc1Br.O=C(O)C(F)(F)F | 100 |
| Cc1ccc(C(=O)Nc2ccc(C)c(OC3CCN(CCC(C)C)C3)c2)cc1.O=C(O)C(F)(F)F (stereo not given) | 99 |
| COc1ccc2[nH]ccc(=NN=Cc3ccncc3)c2c1 | 99 |
| CC(C)Cn1cc(C2CCN(CCN3CCC(CNC(=O)c4ccc(-c5ccc(C#N)cc5)cc4)CC3)CC2)c2ccccc21 | 100 |
| O=C(/C=C/c1ccc(C(F)(F)F)cc1)NCCCCCN1CCN(C(=O)Nc2ccc(Cl)c(Cl)c2)CC1 | 95 |
| CS(=O)(=O)c1ccc(CCNCc2ccc(-c3ccc(CN(C(=O)C4CCCC4)C4CCN(Cc5ccccc5)CC4)cc3)nc2)cc1.O=C(O)C(F)(F)F | 91 |
| COc1ccc(Cc2c(C)nc3nc(N)nc(N)c3c2C)cc1OC.Cl | 93 |
| COc1cc(-c2nc(-c3ccccc3)c(-c3ccccc3)[nH]2)cc(OC)c1O | 100 |
| Cc1cc(Nc2ccc(C)c(Cl)c2)n2nc(C(F)(F)F)nc2n1 | 98 |
| CCCCCn1c(Sc2ccc(C#N)c([N+](=O)[O-])c2)nnc1-c1ccc(OC)cc1 | 88 |
| C(=Cc1ccccc1)C=NN=c1cc[nH]c2ccccc12 | 100 |
| O=C(Nc1ccc(-c2nc3ccc(NC(=O)c4ccc(Br)cc4)cc3[nH]2)cc1)c1ccc(Br)cc1 | 98 |
| O=C(Nc1ccc(Cl)cc1)N(CC1CC2CCC(C1)N2Cc1ccc(C(F)(F)F)cc1)c1ccc(N2CCOCC2)c(F)c1 (stereo not given) | 85 |
| Br.CCOc1ccc(CCCON2C(=N)N=C(N)NC2(C)C)cc1 | 93 |
| O=C(NC1CCCC1)c1cc2c(=O)n3ccccc3nc2[nH]/c1=N/CCc1ccccc1 | 100 |
| O=C(/C=C/c1ccc(Cl)c(Cl)c1)N1CCC(CN2CCC(Cc3nc4ccccc4[nH]3)CC2)CC1 | 100 |
| CCN(CC)CCn1c(=N)n(CC(O)c2ccc(Cl)c(Cl)c2)c2ccccc21.Cl (stereo not given) | 99 |
| FC(F)(F)c1ccc(-c2cncc(-c3ccc(C(F)(F)F)cc3)n2)cc1 | 98 |
